# This is a sample that favours compounds with a hit; in the whole collection about 19% have one here.
# RORgamma inh = qHTS for inhibitors of ROR gamma transcriptional activity. Nuclear receptor ROR-gamma (Mus musculus), P51450. Drosophila S2 Gal4-RORgamma UAS-luciferase reporter, 20 h. Potency, µM (doses to about 53.6 µM), for the others: at the highest dose activity change, negative = inhibition, actives largely listed as inhibitors. 5.4% of 310,000 active; note: nearly all actives have a fitted effect of over 60% in size
#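 Luciferase reporter read in Schneider cells carrying Gal4-RORγ (mouse) and UAS-Photinus luciferase; cells given compound 1 h before 700 uM copper sulfate induction, then incubated 20 h at ambient temperature.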
# VP16 counter = VP16 counterscreen qHTS for inhibitors of ROR gamma transcriptional activity. Drosophila S2 Gal4-VP16 UAS-luciferase, luminescence, 20 h. Potency, µM (top dose mostly 53.6 µM), for the others: top-dose activity, negative = inhibition, actives largely listed as inhibitors. 3.5% of 310,000 active. AID 2546, 2010;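 note: Gal4-VP16 expression switched on by copper sulfate through the metallothionein promoter; nearly all actives have a fitted effect of over 50% in size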
# TDP1 cell noCPT = qHTS for Inhibitors of human tyrosyl-DNA phosphodiesterase 1 (TDP1): qHTS in cells in absence of CPT. DT40 Tdp1-/- hTDP1 cells, no CPT, ATP luminescence, 48 h. Potency, µM (series often up to 46.2 µM), for the others: top-dose activity change, negative = growth inhibition, usual class: inhibitors. 15% of 420,000 active. AID 686978, 2013; note: nearly all actives have a fitted effect of over 55% in size
#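 Luminescent ATP content (CellTiter-Glo) served as the growth readout. Knockout chicken DT40 cells expressing human TDP1 were exposed to compounds without camptothecin for a minimum 48 hr at 37 °C.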
# DT40 TDP1 CPT = qHTS for Inhibitors of human tyrosyl-DNA phosphodiesterase 1 (TDP1): qHTS in cells in presence of CPT; chicken DT40 Tdp1-/-;hTDP1 cells + 20 nM CPT, ATP luminescence, 48 h; Potency, µM (titrated, usually from 46.2 µM), inactives show at the highest dose activity change, negative = growth inhibition, actives largely listed as inhibitors; 12% of 420,000 active; AID 686979, 2013; note: nearly all actives have a fitted effect of over 55% in size
#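 Chicken DT40 Tdp1-/- cells complemented with human TDP1, 400 cells/well, exposed to compounds plus 20 nM camptothecin for at least 48 h at 37 C; viability read as ATP content by CellTiter-Glo luminescence.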
# TDP1 block = qHTS Assay for Inhibitors of Tyrosyl-DNA Phosphodiesterase (TDP1); Tyrosyl-DNA phosphodiesterase 1 (Homo sapiens), Q9NUW8; recombinant TDP1, AlphaScreen DNA substrate cleavage; Potency, µM (top dose mostly 130 µM), for the others: top-dose activity change, negative = inhibition, most hits filed as inhibitors; 0.28% of 350,000 active; AID 485290, 2010; note: nearly all actives have a fitted effect of over 40% in size
# Target sequence (Q9NUW8 whole entry, looked up): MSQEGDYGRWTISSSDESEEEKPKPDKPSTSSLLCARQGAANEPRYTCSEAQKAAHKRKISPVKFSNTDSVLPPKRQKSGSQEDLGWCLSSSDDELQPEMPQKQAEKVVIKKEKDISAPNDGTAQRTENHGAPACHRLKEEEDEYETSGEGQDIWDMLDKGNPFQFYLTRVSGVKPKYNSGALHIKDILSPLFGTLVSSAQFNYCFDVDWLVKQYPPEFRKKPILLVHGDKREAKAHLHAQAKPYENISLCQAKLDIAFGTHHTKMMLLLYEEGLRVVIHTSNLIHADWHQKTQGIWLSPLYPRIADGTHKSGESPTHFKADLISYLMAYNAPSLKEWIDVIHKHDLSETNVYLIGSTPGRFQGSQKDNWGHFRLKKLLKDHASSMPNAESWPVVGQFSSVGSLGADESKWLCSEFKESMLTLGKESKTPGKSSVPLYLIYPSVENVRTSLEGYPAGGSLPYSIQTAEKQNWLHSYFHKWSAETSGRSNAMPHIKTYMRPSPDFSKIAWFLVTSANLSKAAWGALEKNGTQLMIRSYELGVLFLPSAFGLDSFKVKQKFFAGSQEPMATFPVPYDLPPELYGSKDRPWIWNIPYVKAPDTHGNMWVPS
#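 Recombinant E. coli-expressed Tdp1 (1 nM) preincubated with compound 15 min at RT, then 5'-biotin/3'-phosphotyrosine-FITC DNA substrate (15 nM) added for 5 min. AlphaScreen beads (10 ug/ml) added, 10 min RT; tyrosine-FITC cleavage read as signal loss.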
# Numbers without * were called inactive; ? = inconclusive; nt = no result shown; [ ] = dose if it differs, or a comment. Calls come from the whole dose curve; as a rule, active = well fitted curve in the direction sought with a large enough effect; inconclusive = small, poorly fitted or top-dose-only effect, or another doubt; inactive = no such curve, though single readings can be large; an effect the other way counts as inactive or inconclusive. % is set by controls: 0 for no effect and ±100 for the full control effect; potency is the fitted concentration of half-maximal effect.
SMILES,RORgamma inh,VP16 counter,TDP1 cell noCPT,DT40 TDP1 CPT,TDP1 block
O=C(CCl)Nc1cccc(S(=O)(=O)NC2=NCCCCC2)c1,nt,nt,5.17µM*,3.66µM*,0.8%
Cc1ccc(NC(=O)N2CCN(S(=O)(=O)c3ccccc3)CC2)cc1,16.3%,-2.9%[10 µM],-17.9%,4.4%,0.0%
Cc1ccc(CNc2ccc(O)cc2)cc1,?,?,16.4µM*,?,5.2%
Cc1cccc(NC(=O)c2cc3c(=O)n4ccccc4nc3s2)c1,18.1%,-14.5%,?,?,79.4µM*
CC1(C(=O)NS(=O)(=O)c2ccccc2)CCN1C(=O)CC1CC1 (stereo not drawn),nt,nt,-1.8%,-3.1%,nt
COC(=O)C1C(=O)C2=C(CC1C)NC(C)=C(C(=O)OCCOc1ccccc1)C2c1ccc(C)o1 (stereo not drawn),-36.7%,-4.0%,16.4µM*,23.1µM*,4.7%
CCC(C)NC(=O)c1cc(-c2ccc3c(c2)OCO3)on1 (stereo not drawn),?,?,?,4.2%,nt
Clc1ncnc2scc(C3COc4ccccc4O3)c12 (stereo not drawn),?,?,16.4µM*,?,1.9%[56.1 µM]
Cc1ccc(-c2nnc(-c3cccs3)o2)cc1,-14.3%,-5.1%,?,-20.6%,-4.7%
CCCCNC(=O)c1cc2c(C)cc(C)cc2[nH]1,34.5%,3.8%,-16.9%,-0.4%,-0.6%
CCN(c1ccccc1)S(=O)(=O)c1cccc(C(=O)NCC(c2ccco2)N2CCCCC2)c1 (stereo not drawn),nt,nt,16.4µM*,?,nt
O=C(NCC(c1ccc(F)cc1)N1CCOCC1)c1cccnc1Sc1ccccc1 (stereo not drawn),nt,nt,?,-20.2%,-13.1%
COc1c(C)cc(NS(=O)(=O)c2ccc3c(c2)OCCO3)cc1C,nt,nt,2.59µM*,9.2µM*,7.1%
COC(=O)C1=C(C)N(CC2CC2)C(=O)N[C@H]1CCc1ccccc1,-12.3%,-9.6%,nt,nt,7.5%
CC(C)(C)CC(=O)NC(=S)Nc1ccccc1C(F)(F)F,3.16µM*,20µM*,?,?,0.0%
CC(=O)c1sc(Nc2ccc(Oc3ccccc3)cc2)nc1C,nt,nt,20.6µM*,?,nt
Cc1ccc(C2=Nc3ccccc3N=C(C(Cl)Cl)C2)cc1,11.2µM*,?,16.4µM*,18.4µM*,8.6%
Cc1ncsc1C(=O)N1CCCC(C(=O)c2ccc3ccccc3c2)C1 (stereo not drawn),41.7%,-1.1%,20.6µM*,23.1µM*,1.0%
CCCCCCCCCCCC1=C(O)C(=O)C=C(O)C1=O,-23.7%,-10.2%,?,?,25.8%[56.1 µM]
Cc1cccc(C)c1NC(=O)C(c1ccccc1)n1c(=O)c(-c2cc3ccccc3[nH]2)nc2ccccc21 (stereo not drawn),nt,nt,14.6µM*,16.4µM*,nt
COc1cc(OC)c(OC)cc1/C=N/NC(=O)CC1C(=O)NN=C1C (stereo not drawn),-32.1%,-6.2%,-8.9%,-22.7%,3.2%
O=C(c1ccc(CNS(=O)(=O)c2cccc(Cl)c2)cc1)N1CCCCC1,44.1%,-12.1%,14.6µM*,16.4µM*,0.7%
COc1cc(C(=O)NCC(c2ccco2)N2CCc3ccccc32)cc(OC)c1OC (stereo not drawn),nt,nt,9.2µM*,?,4.0%[0.505 µM]
COc1ccc(N2C(=O)C(CC(=O)Nc3ccccc3)N(CCc3ccc(OC)c(OC)c3)C2=O)cc1 (stereo not drawn),0.1%,3.1%,-24.4%,-14.8%,3.5%
Cc1c(CN(C)C(=O)c2ccc(Br)o2)cnn1C,-1.0%,-10.7%,-2.7%,12.4%,3.3%
SMILES,RORgamma inh,VP16 counter,TDP1 cell noCPT,DT40 TDP1 CPT,TDP1 block
OC(Cn1ccnc1)c1ccc(Cl)cc1Cl (stereo not drawn),-18.2%,-2.7%,-16.1%,-18.5%,1.9%
COc1ccc2c(c1)-c1nc(/N=C/c3ccc(O)cc3)sc1CC2,-0.7%,?,-13.3%,-1.2%,10.8%
COc1cc(-c2nc3cnccn3c2Nc2c(C)cccc2C)ccc1O,-36.7%,11.5%,?,?,-0.5%
Cc1cccc(C(=O)N2c3ccccc3C(=O)OC2c2ccc3c(c2)OCO3)c1 (stereo not drawn),-9.9%,0.0%,-22.8%,-15.0%,3.0%
CC1=NNC(=O)C1CC(=O)N/N=C/C=C/c1ccccc1 (stereo not drawn),?,-1.0%,-0.7%,-9.9%,1.9%
CCc1ccc(CNC(=O)CCn2ccc3cc(S(=O)(=O)N4CCCC4)ccc32)cc1,40.0%,-2.6%,?,20.6µM*,-0.3%
COc1ccc(-c2nn3c(-c4ccccc4)nnc3s2)cc1,-37.0%,1.1%,?,?,2.1%
Cc1cccc(-c2nc3c(cnn3-c3ccccc3)c(=O)n2-c2ccc(Cl)cc2)c1,nt,nt,14.6µM*,?,4.8%[12.3 µM]
CN(Cc1ccccc1)C(=O)CC(c1ccccc1)c1cc(Cl)ccc1O (stereo not drawn),?,0.5%,20.6µM*,23.1µM*,4.3%
COc1ccc(/C(O)=C(\C#N)c2nc3ccccc3n2C)cc1OC,7.08µM*,17.8µM*,-27.8%,-25.5%,7.4%
CC(=O)Oc1ccc2c(c1)CCC1C2CC[C@@]2(C)C1CC(OC(C)=O)C2OC(C)=O (stereo partly drawn),-0.9%,3.1%,4.1%,?,4.5%
Cc1ccc(S(=O)(=O)N2CCCC(C(=O)NCC(C)C)C2)cc1 (stereo not drawn),?,-2.2%,-27.1%,?,-2.5%
O=C(NCCc1nnc2n1CCN(Cc1ccccn1)CC2)c1ccc(F)cc1,nt,nt,-14.5%,-0.8%,nt
CC(=O)Nc1ccc(NC(=O)C2Cc3c(-c4cccc(NC(C)=O)c4)ccnc3O2)cc1 (stereo not drawn),nt,nt,-14.1%,-13.0%,nt
O=C(CCS(=O)(=O)c1nc(-c2cccs2)cc(C(F)(F)F)n1)Nc1ccc(Br)cc1,nt,nt,3.66µM*,5.17µM*,5.9%
CN(C)c1ccc(CNC(=O)C2CCCN(S(=O)(=O)c3ccc4c(ccn4C)c3)C2)cc1 (stereo not drawn),nt,nt,20.6µM*,16.4µM*,4.1%
COc1cccc(OCCCn2cc(/C=C3/C(=N)N4C=C(C)SC4=NC3=O)c3ccccc32)c1,2.24µM*,1.41µM*,6.51µM*,8.2µM*,-2.8%
CCOC(=O)c1cccc(NC(=S)N2CCN(c3ncc4c(=O)c(C(=O)O)cn(CC)c4n3)CC2)c1,8.5%,-12.0%,?,-5.7%,4.7%
O=C(CN1CCN(C(=O)c2ccco2)CC1)Nc1ccccc1-c1ccccc1,13.3%,-2.6%,?,25.9µM*,5.2%
O=C(NCc1ccccc1)C1(c2ccccc2)CCN(S(=O)(=O)c2ccccc2)CC1,-13.0%,21.7%,?,?,0.5%
Cc1ccc(C)c(CS(=O)(=O)c2cn(CC(=O)N3CCCCC3)c3ccccc23)c1,-8.4%,10.1%,-21.9%,-0.8%,2.6%
